Compound activity: PubChem BioAssay, National Center for Advancing Translational Sciences (NCATS)
This is a sample that favours compounds with a hit; in the whole collection about 7% have one here.
PLK1 PBD block: qHTS for Inhibitors of PLK1-PDB (polo-like kinase 1 - polo-box domain): Primary Screen; Serine/threonine-protein kinase PLK1 (Homo sapiens), P53350; Plk1 PBD binding of FITC phosphopeptide, fluorescence polarization; Potency, µM, actives largely listed as inhibitors; 2.8% of 360,000 active; AID 720504, 2013; further: series mostly up to about 57 µM; nearly all actives have a fitted effect of over 65% in size
Target sequence (P53350 whole entry, looked up, the tested form may be a part): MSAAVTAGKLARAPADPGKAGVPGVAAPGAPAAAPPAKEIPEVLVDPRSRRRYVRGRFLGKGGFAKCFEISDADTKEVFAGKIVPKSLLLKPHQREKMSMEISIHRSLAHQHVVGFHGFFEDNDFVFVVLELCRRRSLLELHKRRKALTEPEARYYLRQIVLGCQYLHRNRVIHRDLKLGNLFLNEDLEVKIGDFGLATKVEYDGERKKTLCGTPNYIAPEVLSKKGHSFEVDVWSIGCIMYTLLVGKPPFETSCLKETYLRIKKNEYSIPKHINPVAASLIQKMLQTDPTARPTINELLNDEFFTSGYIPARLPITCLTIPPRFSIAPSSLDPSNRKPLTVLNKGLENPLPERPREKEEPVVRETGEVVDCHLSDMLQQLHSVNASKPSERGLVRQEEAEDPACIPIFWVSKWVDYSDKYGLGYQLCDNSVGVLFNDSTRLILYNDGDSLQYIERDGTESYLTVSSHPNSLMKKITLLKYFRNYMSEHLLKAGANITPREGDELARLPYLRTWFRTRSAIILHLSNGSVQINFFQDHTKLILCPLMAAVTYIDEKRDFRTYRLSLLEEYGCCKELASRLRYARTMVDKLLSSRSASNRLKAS
GCN5L2 inh: qHTS Assay for Inhibitors of GCN5L2. GCN5L2 HAT assay, ThioGlo1 CoA-SH fluorescence. Potency, µM (top dose mostly 58.9 µM), hits mostly inhibitors. 0.21% of 390,000 active. AID 504327, 2011
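GCN5L2 (20nM final) in 50mM HEPES, 0.1mM EDTA pH 7.5, 0.01% Tween-20 was preincubated 15 min at room temperature with compound, then given ThioGlo1 (50uM), H3(1-25) peptide (75uM) and acetyl-CoA (70uM); CoA-thiol fluorescence (Ex340/Em540) was read at 0 and 20 min.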
PI5P4K alpha inh: qHTS for Inhibitors of phosphatidylinositol 5-phosphate 4-kinase (PI5P4K) | 1.2% of 330,000 active | AID 652105, 2013 | PI5P4Kalpha enzyme, ADP-Glo luminescence, 60 min; active compounds read low | max response, % | Phosphatidylinositol 5-phosphate 4-kinase type-2 alpha (Homo sapiens), P48426; active means max response of -50% or lower; inconclusive means between -30% and -50%; inactive means -30% or higher; further: value at the top dose of about 77 µM
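Luminescence from ADP-Glo served as readout of PI5P4Kalpha activity in a qHTS format. Reaction: enzyme, substrate, compound, ATP at 5 microM final, 60 min at RT.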
JMJD2A Tudor: qHTS Assay for Inhibitors of JMJD2A-Tudor Domain; Potency, µM (titrated, usually from 114 µM), actives largely listed as inhibitors; 4.4% of 390,000 active; AID 504339, 2011; AlphaScreen JMJD2A-Tudor / H3K4me3 peptide binding; Lysine-specific demethylase 4A (Homo sapiens), O75164; further: nearly all actives have a fitted effect of over 50% in size
BAZ2B inh: qHTS Assay for Inhibitors of BAZ2B | AlphaScreen BAZ2B-H3K14Ac peptide displacement | Potency, µM (doses to about 114 µM), hits mostly inhibitors | 4.4% of 360,000 active; further: nearly all actives have a fitted effect of over 60% in size
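AlphaScreen displacement of biotin-H3(5-23)K14Ac peptide (50 nM final) from BAZ2B (50 nM final) in PBS pH 7.4, 0.01% Tween-20; complex preformed 30 min RT, then compounds (top 110 uM) 30 min RT, beads 20 min dark.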
HP1b chromo inh: HTS for Inhibitors of HP1-beta Chromodomain Interactions with Methylated Histone Tails; Chromobox protein homolog 1 (Homo sapiens), P83916; AlphaScreen HP1-beta / biotin-H3K9me3 peptide binding; Potency, µM (doses to about 114 µM), usual class: inhibitors; 0.56% of 390,000 active; AID 540317, 2011; further: nearly all actives have a fitted effect of over 70% in size
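Compound inhibition of the preformed complex between 50 nM HP1-beta and 50 nM biotinylated H3K9me3 peptide was read by AlphaScreen. Buffer was PBS pH 7.4 with 0.01% Tween-20. Incubations ran 30 min at room temperature, with 10 ug/mL donor/acceptor beads.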
Numbers stand for hits; ! = not confirmed by another sample; [ ] = another dose, or the depositor's remark. Unless noted, the call rests on the fitted dose curve; in most records, active means well fitted curve in the direction sought with a large enough effect; inconclusive means small, poorly fitted or top-dose-only effect, or another doubt; inactive means no such curve, though single readings can be large; an effect the other way counts as inactive or inconclusive.

For O=C(O)/C=C/c1coc2ccccc2c1=O the results were PLK1 PBD block inactive, GCN5L2 inh inactive, PI5P4K alpha inh inactive, JMJD2A Tudor inactive, BAZ2B inh inactive and HP1b chromo inh inactive.
Screening COc1cccc2cc(C(=O)Nc3ccc(CC(=O)O)cc3)c(=O)oc12 returned GCN5L2 inh inactive, JMJD2A Tudor inactive, BAZ2B inh inconclusive and HP1b chromo inh inactive.
c1ccc(OCCOCCN2CCN(C(c3ccccc3)c3ccccc3)CC2)cc1 was read as PLK1 PBD block inactive, GCN5L2 inh inactive, PI5P4K alpha inh inactive, JMJD2A Tudor 0.89µM, BAZ2B inh 50µM and HP1b chromo inh inconclusive.
`COC(=O)COc1cccc(NC(=O)c2ccc(Cl)cc2)c1` gave PLK1 PBD block 30µM, GCN5L2 inh inactive, PI5P4K alpha inh inactive, JMJD2A Tudor inconclusive, BAZ2B inh inactive and HP1b chromo inh inactive.
C#CCOc1c(Br)cc(/C=C2/C(=O)ON=C2C)cc1OC was read as PLK1 PBD block 2.7µM, GCN5L2 inh inactive, PI5P4K alpha inh inactive, JMJD2A Tudor inactive, BAZ2B inh inactive and HP1b chromo inh inactive.
`Cc1ccc(CCN2CC(C(=O)NCCCN3CCCCCC3)CC2=O)cc1` (centres undefined) gave PLK1 PBD block inactive, GCN5L2 inh inactive, PI5P4K alpha inh inactive, JMJD2A Tudor inactive, BAZ2B inh inactive and HP1b chromo inh inactive.
NC(=O)C1CCN(c2nc(-c3cccnc3)cs2)CC1 was read as GCN5L2 inh inactive, JMJD2A Tudor 79.4µM, BAZ2B inh inactive and HP1b chromo inh inactive.
CC(=O)Nc1cccc2c1C(=O)N(c1cccc(C)c1)C2=O was read as PLK1 PBD block inactive, GCN5L2 inh inactive, PI5P4K alpha inh inactive, JMJD2A Tudor inactive, BAZ2B inh inactive and HP1b chromo inh inactive.
For COc1ccc(-c2cc(-c3ccc(O)cc3)nc(N)c2C#N)cc1 the results were PLK1 PBD block inactive, GCN5L2 inh inactive, PI5P4K alpha inh inactive, JMJD2A Tudor inactive, BAZ2B inh inactive and HP1b chromo inh inactive.
For CC1(C(=O)NS(=O)(=O)c2cccc(OC(F)F)c2)CCN1C(=O)CC1CCCC1 (centres undefined) the results were PLK1 PBD block inactive and PI5P4K alpha inh inactive.
COc1ccc(-c2noc(-c3ccc(NCc4ccc(C)cc4)c([N+](=O)[O-])c3)n2)cc1OC was read as GCN5L2 inh inactive, JMJD2A Tudor inactive, BAZ2B inh inactive and HP1b chromo inh inactive.
O=C(CNC(=O)c1cccs1)N/N=C/c1c[nH]c2ccccc12 was read as PLK1 PBD block 19µM, GCN5L2 inh inactive, PI5P4K alpha inh inactive, JMJD2A Tudor inconclusive, BAZ2B inh inactive and HP1b chromo inh inactive.
For O=C1SC(c2ccccc2)=C/C1=C\N1CCCCC1 the results were PLK1 PBD block inactive, GCN5L2 inh inactive, JMJD2A Tudor 50µM, BAZ2B inh 50µM and HP1b chromo inh inconclusive.
Cc1ccc(NC(=O)c2nc(S(C)(=O)=O)ncc2N(Cc2ccco2)Cc2ccco2)cc1C was read as GCN5L2 inh inactive, JMJD2A Tudor inactive, BAZ2B inh inactive and HP1b chromo inh inactive.
`O=C1/C(=C\c2ccc(Br)o2)Cc2ccccc21` gave PLK1 PBD block inactive, GCN5L2 inh inactive, PI5P4K alpha inh inactive, JMJD2A Tudor inconclusive, BAZ2B inh inconclusive and HP1b chromo inh inactive.
`Nc1ccc2c3c(cccc13)C(=O)N(c1ccccc1)C2=O` gave PLK1 PBD block 1.3µM, GCN5L2 inh inactive, PI5P4K alpha inh inactive, JMJD2A Tudor inactive, BAZ2B inh inactive and HP1b chromo inh inactive.
`Cc1ccc(C2CC(c3ccc(NS(C)(=O)=O)cc3)=NN2C(=O)c2ccco2)cc1` (centres undefined) gave PLK1 PBD block inactive, GCN5L2 inh inactive, PI5P4K alpha inh inactive, JMJD2A Tudor inactive, BAZ2B inh inactive and HP1b chromo inh inactive.
`COc1cc(-c2nn3c(-c4ccccc4)nnc3s2)cc(OC)c1OC` gave PLK1 PBD block inactive, GCN5L2 inh inactive, JMJD2A Tudor inactive, BAZ2B inh inactive and HP1b chromo inh inactive.
`CCCS(=O)(=O)NC(=O)C1(C)CCCN(C(=O)c2ccccc2)C1` (centres undefined) gave PLK1 PBD block inactive and PI5P4K alpha inh inactive.
`NC(=O)C1CCN(c2nc(-c3ccc(F)cc3)cs2)CC1` gave GCN5L2 inh inactive, JMJD2A Tudor inactive, BAZ2B inh 56.2µM! and HP1b chromo inh inactive.
For O=C(CSc1nnnn1-c1ccc(F)cc1)c1ccc(O)c(O)c1 the results were PLK1 PBD block inactive, GCN5L2 inh inactive, PI5P4K alpha inh inactive, JMJD2A Tudor inconclusive, BAZ2B inh 45µM and HP1b chromo inh inactive.
COc1cccc2sc(NNC(=O)C3COc4ccccc4O3)nc12 (centres undefined) was read as PLK1 PBD block inactive, GCN5L2 inh inactive, PI5P4K alpha inh inactive, JMJD2A Tudor inactive and HP1b chromo inh inactive.
For COC(=O)c1ccc(Oc2c(F)c(F)nc(N3CCOCC3)c2F)cc1 the results were PLK1 PBD block inactive, GCN5L2 inh inactive, PI5P4K alpha inh inactive, JMJD2A Tudor inactive, BAZ2B inh inactive and HP1b chromo inh inactive.
For COc1ccc(OC)c(C2C(C#N)=C(N)Oc3c2c(C)nn3-c2cccc(Cl)c2)c1 (centres undefined) the results were PLK1 PBD block 23.8µM, GCN5L2 inh inactive, JMJD2A Tudor 50.1µM, BAZ2B inh 39.8µM and HP1b chromo inh inactive.
`CCCOc1ccc(Br)cc1CSC(=N)N` gave PLK1 PBD block 30µM, GCN5L2 inh inactive, PI5P4K alpha inh inactive, JMJD2A Tudor inactive, BAZ2B inh inactive and HP1b chromo inh inactive.
For COc1ccc2nc(-c3ccccn3)[nH]c2c1 the results were PLK1 PBD block inactive, GCN5L2 inh inactive, PI5P4K alpha inh inactive, JMJD2A Tudor inactive, BAZ2B inh inconclusive and HP1b chromo inh inactive.
`COc1ccc(-c2csc(=Nc3ccccc3)n2CCO)cc1F` gave GCN5L2 inh inactive, JMJD2A Tudor 39.8µM, BAZ2B inh 50.1µM and HP1b chromo inh inconclusive.
CCc1ccc(O)c(-c2cc(C(=O)Nc3cccnc3)[nH]n2)c1 was read as PLK1 PBD block 27µM, GCN5L2 inh inactive, PI5P4K alpha inh inactive, JMJD2A Tudor inactive[11.4 µM], BAZ2B inh inactive and HP1b chromo inh inactive.
COc1ccc(C=C2C(=O)OC(C)(C)OC2=O)cc1OC was read as PLK1 PBD block 13µM, GCN5L2 inh inconclusive, PI5P4K alpha inh inactive, JMJD2A Tudor inactive, BAZ2B inh inactive and HP1b chromo inh inactive.
